Results as given in PubChem BioAssay (NCATS).
Results filed as inconclusive are left out. Active and inactive are the calls of the source. Calls come from the whole dose curve; as a rule, active = well fitted curve in the direction sought with a large enough effect; inconclusive = small, poorly fitted or top-dose-only effect, or another doubt; inactive = no such curve, though single readings can be large; an effect the other way counts as inactive or inconclusive.

Columns and labels:
[1] = biological target: Protein phosphatase 1D (Homo sapiens) (UniProt O15297); assay: RapidFire Mass Spectrometry qHTS Assay for Modulators of WT P53-Induced Phosphatase 1 (WIP1) (AID 1347424); details: WIP1 dephosphorylation of phosphopeptide, RapidFire MS; series mostly up to 63 µM;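 note: amount of dephosphorylated VEPPL-S-QETFS peptide product formed by WIP1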
Outline: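 Mass-spectrometric measurement of dephosphorylated peptide after a 5 min room-temperature reaction of 10 nM WIP1 with 2 uM phosphopeptide, following 1 h compound preincubation in 30 mM MgCl2 buffer.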

[2] = biological target: Protein phosphatase 1D (Homo sapiens) (UniProt O15297); assay: Rhodamine-PBP qHTS Assay for Modulators of WT P53-Induced Phosphatase 1 (WIP1) (AID 1347425); details: recombinant WIP1, Rhodamine-PBP phosphate fluorescence, real-time; series mostly up to 57.5 µM
Outline: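 Steps: enzyme with Rh-PBP sensor and compounds, room-temperature incubation of 1 hr, baseline read, addition of VEPPL-pS-QETFS (10 uM final), kinetic fluorescence reads at 525/598 nm. Activity equals final minus baseline signal.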

[3] = Primary qHTS for inhibitors of La Crosse Virus (LACV) - induced cell death in SH-SY5Y cells (AID 1508616); details: SH-SY5Y LACV cytopathicity rescue, ATP luminescence, 6 d; series mostly up to 4.29 µM;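 note: top concentration of the series differs between compounds; higher means more rescue of cells from virus-induced death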
Outline: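 Cytopathicity rescue screen: compounds pinned onto SH-SY5Y cells, which are then infected with LACV (MOI 0.01) and held 6 days at 37C. Percent activity is scaled between infected DMSO control and uninfected DMSO control.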

[4] = biological target: Calcium and integrin-binding protein 1 (Homo sapiens) (UniProt Q99828); assay: Primary qHTS for Identification of Calcium Integrin Binding Protein 1 (CIB1) Competitor (AID 1508620); details: CIB1-GST / FITC-alphaIIb peptide fluorescence polarization; series mostly up to 114 µM;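 note: GST tagged CIB1 binding a fluorescein labelled alphaIIb integrin peptide tracer; top concentration of the series differs between compounds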
Outline: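 Fluorescence polarization competition: CIB1-GST (1 uM final) preincubated with compound 15 min at room temperature, then FITC-labeled alphaIIb peptide (100 nM final) added for another 15 min. Polarization read at Ex 480/Em 540.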

Measured: Potency

Calcium and integrin-binding protein 1 (Homo sapiens), sequence (Q99828 whole entry, looked up): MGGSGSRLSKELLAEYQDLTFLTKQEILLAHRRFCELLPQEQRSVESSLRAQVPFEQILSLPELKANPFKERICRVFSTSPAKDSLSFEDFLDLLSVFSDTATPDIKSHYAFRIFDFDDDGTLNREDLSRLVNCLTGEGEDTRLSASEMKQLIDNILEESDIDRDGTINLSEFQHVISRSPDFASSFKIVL
Protein phosphatase 1D (Homo sapiens), sequence (O15297 whole entry, looked up): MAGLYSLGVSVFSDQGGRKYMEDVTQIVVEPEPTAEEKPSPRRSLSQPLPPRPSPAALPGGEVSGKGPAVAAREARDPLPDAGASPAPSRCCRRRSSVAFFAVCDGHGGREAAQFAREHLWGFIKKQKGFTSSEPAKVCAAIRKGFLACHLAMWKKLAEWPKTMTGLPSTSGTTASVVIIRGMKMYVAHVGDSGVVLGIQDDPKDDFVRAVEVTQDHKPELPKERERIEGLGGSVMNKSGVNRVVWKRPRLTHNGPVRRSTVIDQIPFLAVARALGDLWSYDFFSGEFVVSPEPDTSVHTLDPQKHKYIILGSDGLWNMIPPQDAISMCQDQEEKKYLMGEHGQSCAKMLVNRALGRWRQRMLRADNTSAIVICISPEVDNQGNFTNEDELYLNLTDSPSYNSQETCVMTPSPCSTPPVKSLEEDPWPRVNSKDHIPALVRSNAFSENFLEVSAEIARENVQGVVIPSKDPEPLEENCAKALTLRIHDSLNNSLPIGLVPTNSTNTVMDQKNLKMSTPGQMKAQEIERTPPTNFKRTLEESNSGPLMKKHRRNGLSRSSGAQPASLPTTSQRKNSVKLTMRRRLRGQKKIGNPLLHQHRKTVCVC

CCCCOc1ccc(OCCCN2CCOCC2)cc1
inactive: all assays above

COc1ccc(CCN2CCC(Nc3nc4ccccc4n3Cc3ccc(F)cc3)CC2)cc1
inactive: all assays above

N[C@H](Cc1c[nH]c2ccccc12)C(=O)O
inactive: all assays above

Oc1cc(O)c2c(c1)O[C@H](c1ccc(O)c(O)c1)[C@H](O)C2
inactive: all assays above

CNC(=O)CN(CCN(CCN(CC(=O)[O-])CC(=O)NC)CC(=O)[O-])CC(=O)[O-].O.[Gd+3]
inactive: all assays above

COc1ccc(OC)c(C(O)CNC(=O)CN)c1 (stereo not given)
inactive: all assays above

CC1(C)O[C@@H]2[C@@H](CO[C@@]3(COS(N)(=O)=O)OC(C)(C)O[C@@H]23)O1
inactive: all assays above

CCCCC1=NC2(CCCC2)C(=O)N1Cc1ccc(-c2ccccc2-c2nn[nH]n2)cc1
inactive: all assays above

CCCCOc1cc(C(=O)NCCN(CC)CC)c2ccccc2n1
inactive: all assays above

CN=C(NC#N)NCCSCc1csc(N=C(N)N)n1
inactive: all assays above

Cc1c(C(C)C)c(=O)n(-c2ccccc2)n1C
inactive: all assays above

C[C@]12C=CC(=O)C=C1[C@@H](F)C[C@@H]1[C@@H]2[C@@H](O)C[C@@]2(C)[C@H]1CC[C@]2(O)C(=O)CO
inactive: all assays above

CCCCN1CCCC1C(=O)Nc1c(C)cc(C)cc1C (stereo not given)
inactive: all assays above

COc1cccc(CCc2ccccc2OCC(CN(C)C)OC(=O)CCC(=O)O)c1 (stereo not given)
inactive: all assays above

CC[C@@H](CO)NCCN[C@@H](CC)CO
inactive: all assays above

NC(CS)C(=O)O (stereo not given)
inactive: all assays above

Cc1cc(=O)n(-c2ccccc2)n1C
inactive: all assays above

C[C@]12CCC(=O)C=C1[C@@H]1C[C@@H]1[C@H]1[C@@H]3[C@@H]4C[C@@H]4[C@@]4(CCC(=O)O4)[C@@]3(C)CC[C@@H]12
inactive: all assays above

COc1cc(N)c(Cl)cc1C(=O)NC1CCN(CCCOc2ccc(F)cc2)CC1OC (stereo not given)
inactive: all assays above

O=C1[C@H]2CCCC[C@H]2C(=O)N1CCCCN1CCN(c2nsc3ccccc23)CC1
inactive: all assays above

Cc1c(N(C)CS(=O)(=O)O)c(=O)n(-c2ccccc2)n1C
inactive: all assays above

C[C@]12CC[C@H]3[C@@H](CCC4=CC(=O)CC[C@@]43C)[C@@H]1CC[C@@H]2C(=O)CO
inactive: all assays above

CCOc1ccc(NC(=O)CC(C)O)cc1 (stereo not given)
inactive: all assays above

CC(=O)OCC(=O)NCCCOc1cccc(CN2CCCCC2)c1
inactive: all assays above

CC(=O)[C@H]1CC[C@H]2[C@@H]3C[C@H](C)C4=CC(=O)CC[C@]4(C)[C@H]3[C@@H](O)C[C@]12C
inactive: all assays above

CC(O)(P(=O)(O)O)P(=O)(O)O
inactive: all assays above

O=C(N/N=C/c1ccccc1O)c1ccncc1
inactive: all assays above

OCc1ccccc1O
inactive: all assays above

CCN(CC)CCOC(=O)C(c1ccccc1)C1CCCCC1 (stereo not given)
inactive: all assays above

CN=C(NC#N)Nc1ccc(C2=NNC(=O)CC2C)cc1 (stereo not given)
inactive: all assays above

CCN(CC)CCNC(=O)COc1ccc(Cl)cc1
inactive: all assays above

CCCCCC=CCC=CCCCCCCCC(=O)OCC
inactive: all assays above

CCCCCCC[N+](CC)(CC)CCCCc1ccc(Cl)cc1
inactive: all assays above

OC(CCN1CCCCC1)(c1ccccc1)c1ccccc1
inactive: all assays above

CCCCS(=O)(=O)N[C@@H](Cc1ccc(OCCCCC2CCNCC2)cc1)C(=O)O
inactive: all assays above
